Assay outcomes as filed in PubChem BioAssay.
TrxR1 substrate – substrates of rat thioredoxin reductase 1; purified TrxR1 substrate turnover, NADPH consumption readout; AID 588456; O89049; 390,000 tested, 0.01% active; Potency, µM (highest dose often 114 µM); note: nearly all actives have a fitted effect of over 50% in size
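Rat TrxR1, dispensed at 90 nM, was prereduced with 400 uM NADPH (final) for 5 min at ~22 deg C, then incubated with compound 15 min before 400 uM selenite. A first-read NADPH fluorescence drop versus no-compound background flagged substrates.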
IDH1 R132H inh – inhibitors of human mutant IDH1 R132H. O75874. IDH1-R132H enzyme, NADPH consumption, diaphorase/resazurin fluorescence. Potency, µM (titrated, usually from 76.6 µM), hits mostly inhibitors. 390,000 tested, 0.093% active. AID 602179; note: nearly all actives have a fitted effect of over 65% in size
Target sequence (O75874 whole entry R132H, stated change not applied): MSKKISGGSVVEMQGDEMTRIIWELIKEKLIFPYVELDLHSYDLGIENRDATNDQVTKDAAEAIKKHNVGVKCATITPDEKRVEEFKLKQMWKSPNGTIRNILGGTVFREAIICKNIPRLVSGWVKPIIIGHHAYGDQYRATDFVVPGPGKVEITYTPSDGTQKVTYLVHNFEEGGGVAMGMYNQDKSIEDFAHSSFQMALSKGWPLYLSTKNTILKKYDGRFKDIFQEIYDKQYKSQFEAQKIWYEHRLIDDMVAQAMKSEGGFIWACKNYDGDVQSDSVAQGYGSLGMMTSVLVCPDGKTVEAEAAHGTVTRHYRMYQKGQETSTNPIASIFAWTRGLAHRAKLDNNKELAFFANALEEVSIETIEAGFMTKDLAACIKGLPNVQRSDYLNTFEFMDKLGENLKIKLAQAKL
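IDH1-R132H (0.5 ug/mL dispensed) in pH 7.5 Tris buffer was preincubated 30 min with compound, then given a substrate mix of 0.016 mM NADPH and 2 mM alpha-KG for 80 min at room temperature; remaining NADPH was read by diaphorase/resazurin fluorescence.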
VDR inhibitor – inhibitors of human vitamin D receptor; P11473; Potency, µM, hits mostly inhibitors; VDR-SRC2-3 peptide fluorescence polarization, 2 h; 400,000 tested, 0.93% active
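Inhibition of the VDR/SRC2-3 peptide interaction is quantified by fluorescence polarization. Compounds (23 nl, pintool) incubate with the reagents for 2 hours at ambient room temperature.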
PLK1 PBD block – PLK1 (human) polo-box domain binding inhibition; P53350; Plk1 PBD binding of FITC phosphopeptide, fluorescence polarization; Potency, µM, actives largely listed as inhibitors; 360,000 tested, 2.8% active; AID 720504; note: series mostly up to about 57 µM; nearly all actives have a fitted effect of over 65% in size
Sfp PPTase inh – Sfp phosphopantetheinyl transferase inhibition | Biochemical Sfp PPTase activity, qHTS | Potency, µM, hits mostly inhibitors | 310,000 tested, 3.5% active;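 note: the enzyme is Sfp with the accession as filed and its product quenches rhodamine fluorescence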
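Buffer: 50 mM Hepes-Na pH 7.6, 10 mM MgCl2, 0.01% Nonidet P-40, 0.01% BSA. Enzyme 15 nM, pre-exposed to compound 15 min; substrates then added and fluorescence change tracked over 30 min.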
rTrxR1 inhibitor – inhibitors of rat thioredoxin reductase 1; O89049; recombinant rTrxR1, NADPH fluorescence consumption, selenite substrate; Potency, µM (top dose mostly 114 µM), usual class: inhibitors; 390,000 tested, 1% active; AID 588453; note: nearly all actives have a fitted effect of over 65% in size
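Rat TrxR1 (90 nM in the dispensed reagent) was pre-reduced with 400 uM NADPH for 5 min at room temperature, then incubated with compound for 15 min. After 400 uM selenite was added, NADPH fluorescence (Ex 340/Em 450 nm) was followed for 8 min.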
Hits are given with their value; i = inactive; ? = inconclusive; nt = not tested or not shown; ! = not confirmed by another sample; [ ] = remark or other dose. Compounds with a hit are over-represented: about 5.2% of the library has one in this group of screens. Calls come from the whole dose curve; as a rule, active = well fitted curve in the direction sought with a large enough effect; inconclusive = small, poorly fitted or top-dose-only effect, or another doubt; inactive = no such curve, though single readings can be large; an effect the other way counts as inactive or inconclusive.

SMILES	TrxR1 substrate	IDH1 R132H inh	VDR inhibitor	PLK1 PBD block	Sfp PPTase inh	rTrxR1 inhibitor
CCN1CCN(c2c(S(=O)(=O)c3ccc(C)c(C)c3)cnc3cc(OC)c(OC)cc23)CC1	i	i	i	nt	nt	i
CCc1ccc(OCC(=O)N(Cc2ccc(Cl)cc2)C2CCS(=O)(=O)C2)cc1 (stereo not drawn)	i	i	i	nt	nt	i
O=c1[nH]n(-c2ccc(Cl)cc2)c(=O)c(Cl)c1Cl	i	i	i	i	i	22.4µM
CCOC(=O)C(Sc1nn(C)c(=S)s1)C(C)=O (stereo not drawn)	i	i	?	i	50.1µM	i
COc1cc2oc(=O)ccc2cc1O	nt	nt	i	nt	i	nt
CCOc1cc(/C=C2\N=C(SC(C)C(N)=O)N(c3ccc(OC(F)F)cc3)C2=O)ccc1O (stereo not drawn)	i	i	i	i	45µM	i
O=C(C1CC=CCC1)N1CCCCCC1 (stereo not drawn)	nt	i	nt	i	nt	nt
CCCC(=O)N(c1ccc2oc(=O)sc2c1)S(=O)(=O)c1ccccc1	i	i	?	i	14µM	i
O=C(Nc1ccc(F)cc1F)N1CCCC(c2nc(-c3ccc(F)cc3)no2)C1 (stereo not drawn)	i	i	i	11.9µM	i	i
Cc1cccc(N(C)C(=O)CCNS(=O)(=O)c2ccc3c(c2)CCN3C(=O)C2CC2)c1	i	i	i	nt	nt	i
Brc1ccc(/C=C2\C=Cc3ccccc32)cc1	i	nt	nt	nt	nt	32µM
CC(C)C1N=C(c2ccc3c(c2)OCO3)CC(c2ccccc2O)N1 (stereo not drawn)	i	i	79µM	i	?	i
O=C(O)CCN1C(=O)/C(=C\c2ccc(OCc3ccccc3)c(OCc3ccccc3)c2)SC1=S	i	i	i	i	i	i
CCN(C(=O)c1cc2c(Cl)nc3ccc(C)cc3c2s1)c1cc(OC)ccc1OC	i	i	i	nt	nt	i
S=c1[nH]nc(Cn2cnc3ccccc32)n1-c1ccccc1Cl	i	i	i	i	89µM	i
Cc1ccc(S(=O)(=O)c2ccccc2)cc1S	nt	nt	nt	nt	45µM	nt
S=C(c1ccc(N2CCOCC2)cc1)N1CCOCC1	i	i	?	27µM	i	i
O=C(CCC(=O)N(CC(=O)NC1CCCCC1)CC1CCCO1)Nc1nccs1 (stereo not drawn)	i[11.4 µM]	i	i	27µM	i	i[11.4 µM]
N#C/C(=C\c1coc2ccccc2c1=O)C(N)=S	i	i	?	12µM	i	i
COc1ccc(C(=O)NN2C(=O)C3C4C=CC(O4)C3C2=O)cc1 (stereo not drawn)	i	i	i	i	22µM	?
COc1ccc(/C=C/C(=O)CC(=O)/C=C/c2cccc(O)c2OC)cc1O	nt	nt	?	nt	32µM!	nt
COc1ccc(CC(=O)NCC2CCCN(Cc3ccc(SC)cc3)C2)cc1 (stereo not drawn)	i	i	?	i	i	i
O=C(CSc1nnc(Cc2cccs2)n1Cc1ccco1)Nc1ccc(Cl)cc1Cl	i	i	i	i	28.2µM	?
COc1cccc(N2C(=O)CC(Sc3nc(C)cc(C)n3)C2=O)c1 (stereo not drawn)	i	i	i	i	i	i
COCCNC(=O)CCn1c(=O)c2cc(OC)c(OC)cc2n(CC(=O)Nc2ccc(F)c(Cl)c2)c1=O	i	i	i	nt	nt	i
SMILES	TrxR1 substrate	IDH1 R132H inh	VDR inhibitor	PLK1 PBD block	Sfp PPTase inh	rTrxR1 inhibitor
CC(C)C[C@@H](CN=[N+]=[N-])N1CCN(CCc2ccccc2)CCC1=O	i	nt	nt	nt	nt	i
CCc1ccc(C(=O)COC(=O)C(Cc2c[nH]c3ccccc23)NC(=O)c2ccc(CC)cc2)cc1 (stereo not drawn)	i	i	i	nt	nt	i
Cc1ccc(N2C(=O)CS/C2=C(\C(Cl)=C(Cl)Cl)[N+](=O)[O-])cc1	i	i	i	i	i	32µM
Nc1ccccc1C#CC(=O)c1ccccc1	i[2.29 µM]	i	?	8.44µM	i	?
CCNc1ccccc1CP(=O)(c1ccccc1)c1ccccc1O (stereo not drawn)	i	i	20µM	21µM	1.4µM	50µM
COCCNC(=O)CCCn1c(SCC(=O)c2ccc(Br)cc2)nc2c(sc3ccccc32)c1=O	i	i	i	nt	nt	i
Clc1ccc(NC2(c3nnnn3C3CCCCC3)CCCCC2)cc1	i	i	?	26.7µM	i	i
O=c1oc2ccc(Cl)cc2cc1-c1nc(-c2cccs2)no1	i	i	i	nt	nt	i
C=CC[C@@H]1C=C[C@H](ON=C(C)C)[C@H](CO)O1	nt	nt	nt	nt	i	nt
O=C(NCc1ccc(Cl)cc1)C(=O)Nc1cccc(Br)c1	i	i	i	nt	nt	i
CCOC(=O)c1c(-c2ccc(OC)cc2)csc1NC(=O)CCN1CCOCC1	i	i	i	i	35µM	i
CCSC1(SCC)N=C(N)C2(C#N)C(c3ccc(OC)c(OC)c3OC)C12C#N (stereo not drawn)	i	i	?	13.4µM	i	44.7µM
COc1ccccc1-n1c(=O)n(C)c2c(C(N)=O)nc(-c3cc(OC)c(OC)c(OC)c3)nc21	i	i	i	nt	nt	i
CCNC(=S)N/N=C(\C)c1ccc(N2CCOCC2)cc1	i	i	i	i	i	i
CC1CCN(C(=S)NC(=O)c2ccc(F)cc2)CC1	i	i	i	i	nt	i
COc1ccc(C(C)=O)cc1CSc1nc2cc(C(=O)O)ccc2c(=O)n1Cc1ccccc1	i	i	i	?	i	28µM
O=[N+]([O-])c1ccc(S(=O)(=O)N2CCN(Cc3ccco3)CC2)cc1	i	i	i	i	56µM	i
FC(F)c1nc2ccccc2[nH]1	i	i	i	i	?	i[11.4 µM]
COc1ccc(CNCCS(=O)(=O)NN2CCOCC2)cc1	i	i	?	9.5µM	nt	i
O=C(Oc1ccc(Br)cc1C(=S)N1CCOCC1)c1ccc(F)cc1	i	i	79µM	12µM	32µM	i
CCCCc1c(C)nc2ccc(Br)cc2c1SCCC#N	nt	nt	nt	nt	i	nt
CN(C(=S)NC(=O)c1ccccc1)C1CCCCC1	i	i	i	i	i	i
CS(=O)(=O)Nc1ccc([N+](=O)[O-])cc1Oc1ccccc1	i	i	?	i	56.2µM!	?
C(=C\c1ccccc1)/CN1CCN(C(c2nnnn2Cc2ccccc2)C2CC2)CC1 (stereo not drawn)	nt	nt	nt	i	nt	nt
CC(C)(C)c1cc(NCCCn2ccnc2)n2ncc(-c3ccc(Cl)cc3)c2n1	i	i	i	i	i	i
SMILES	TrxR1 substrate	IDH1 R132H inh	VDR inhibitor	PLK1 PBD block	Sfp PPTase inh	rTrxR1 inhibitor
CCC(C)[C@H](NS(=O)(=O)c1ccc(C)cc1)C(=O)N1CCC(C(=O)N2CCC(C(=O)OC)CC2)CC1 (stereo partly drawn)	i	i	i	i	i	i
O=C(CSc1cn(CC(=O)N2CCCCC2)c2ccccc12)NCc1ccccc1	i	i	i	nt	nt	i
COc1ccccc1CNC(=O)Cn1ncc2c(C)n(Cc3ccccc3Cl)c(C)c2c1=O	i	i	i	nt	nt	i
Cc1cc2c(c(=O)n1Cc1cccnc1)C(c1cccs1)C(C#N)=C(N)O2 (stereo not drawn)	i	i	i	i	79.4µM	?
Cc1csc2nc(COC(=O)CNC(=O)c3ccc(F)cc3)cc(=O)n12	i	i	i	nt	nt	i
N[C@]1(C(=O)O)CCc2cc(P(=O)(O)O)ccc21	nt	nt	i	nt	i	nt
COCCN=c1scc(-c2ccco2)n1/N=C/c1ccc(O)c(O)c1O	i	i	i	6.7µM	i	?
